This is a sample that favours compounds with a hit; in the whole collection about 2.9% have one here.
Nrf2 block: Nrf2 pathway inhibition; A549 ARE-Fluc reporter, luciferase luminescence, 18-24 h; Potency, µM (titrated, usually from 46 µM), for inactives: at the highest dose activity change, negative = inhibition, hits mostly inhibitors; 2.1% of 360,000 active; AID 504444; note: % is set by controls: 0 for no effect and ±100 for the full control effect; nearly all actives have a fitted effect of over 60% in size
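A549 ARE_Fluc cells (5000/well, 5% FBS OPTI-MEM) pre-incubated 2 h, then treated with compounds 18-24 h at 37C/5% CO2 in concentration-response. CellTiter-Fluor viability read first; BugLite luciferase luminescence after 15 min at room temperature gives Nrf2 activity.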
Nrf2 activator: activators of Nrf2 (ARE) signaling. 0.31% of 410,000 active. Potency, µM (highest dose often 46.1 µM), for the others: top-dose activation, most hits filed as activators. AID 624171. AREc32 ARE-luciferase reporter (MCF7-derived line), luminescence, 24 h; note: % of control where 0% means no effect; nearly all actives have a fitted effect of over 65% in size
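For detection, Steady-Glo was added and plates sat 30 min at RT; before that, AREc32_Fluc cells grown overnight in OPTI-MEM/5% FBS had been treated with 23 nL compound for 24 hr at 37 deg C.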
ATXN2 expr inh: reduces ATXN2 reporter expression in HEK-293 cells. HEK-293 ATXN2-luciferase reporter, luminescence, 24 h. Potency, µM (top dose mostly 57 µM), for inactives: top-dose activity change, negative = inhibition, most hits filed as inhibitors. 0.72% of 360,000 active. AID 1745845; note: % is set by controls: 0 for no effect and ±100 for the full control effect; nearly all actives have a fitted effect of over 55% in size
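qHTS (up to 57 uM final) was run with 24 h compound exposure of reporter cells at 37 °C. Each well was multiplexed: SteadyGlo luminescence measured ATXN2-luciferase expression after a fluorogenic Gly-Phe-AFC viability readout (25 uM final).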
S2 tox: cell viability loss in ATXN counter-screen; 0.49% of 400,000 active; Potency, µM (top dose mostly 56.7 µM), usual class: cytotoxic; S2 cells (HEK-293 line with an ATXN2-luciferase reporter) viability, CellTiter-Fluor protease fluorescence, 24 h; note: nearly all actives have a fitted effect of over 40% in size
A549 tox-1: counter-screen for Nrf2 inhibitors: cytotoxicity in A549 cells. A549 ARE-Fluc cells, CellTiter-Fluor viability, 18-24 h. Potency, µM (top dose mostly 46 µM), for inactives: at the highest dose activity change, negative = cytotoxicity, hits mostly inhibitors. 0.16% of 390,000 active. AID 504648; note: % is set by controls: 0 for no effect and ±100 for the full control effect
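A549 ARE_Fluc cells in 5% FBS OPTI-MEM were exposed to compounds in concentration-response for 18-24 h at 37 deg C. Viability was read by CellTiter-Fluor fluorescence (Ex 405/Em 525) after 30 min, before the luciferase read.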
FLuc enzyme inh: firefly luciferase inhibition, Nrf2 hit validation | shares compounds with Nrf2 block | purified firefly luciferase, luminescence inhibition | Potency, µM (top dose mostly 57.5 µM), without a hit: at the highest dose activity change, negative = inhibition, hits mostly inhibitors | 4% of 1,400 active | AID 720522; note: % is set by controls: 0 for no effect and ±100 for the full control effect; nearly all actives have a fitted effect of over 65% in size
Target sequence (P08659 whole entry, looked up): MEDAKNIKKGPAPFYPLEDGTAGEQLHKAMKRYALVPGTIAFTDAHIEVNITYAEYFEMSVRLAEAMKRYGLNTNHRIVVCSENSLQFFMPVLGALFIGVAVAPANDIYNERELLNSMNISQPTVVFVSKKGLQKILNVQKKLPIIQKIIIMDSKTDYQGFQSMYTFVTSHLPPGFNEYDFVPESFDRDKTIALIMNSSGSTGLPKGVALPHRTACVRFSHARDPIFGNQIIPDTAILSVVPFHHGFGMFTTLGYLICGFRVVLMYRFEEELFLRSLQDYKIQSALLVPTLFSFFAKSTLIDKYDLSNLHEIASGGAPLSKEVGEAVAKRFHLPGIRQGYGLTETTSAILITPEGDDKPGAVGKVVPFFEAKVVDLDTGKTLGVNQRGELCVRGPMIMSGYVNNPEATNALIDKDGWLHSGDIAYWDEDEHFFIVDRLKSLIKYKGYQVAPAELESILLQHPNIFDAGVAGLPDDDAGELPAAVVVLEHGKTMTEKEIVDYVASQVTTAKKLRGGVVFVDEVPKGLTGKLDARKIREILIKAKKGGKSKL
A549 tox-2: toxic to A549 ARE-Fluc cells in Nrf2 counterscreen; A549 ARE-Fluc cells, cytotoxicity counterscreen; Potency, µM (titrated, usually from 46.1 µM), for inactives: at the highest dose activity change, negative = cytotoxicity, most hits filed as inhibitors; 2% of 1,400 active; shares compounds with Nrf2 block;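 note: cells exposed to compounds for 18 to 24 hours; % is set by controls: 0 for no effect and ±100 for the full control effect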
ARE-Fluc inh: Nrf2 inhibition confirmed, A549 ARE-luciferase | shares compounds with Nrf2 block | A549 ARE-firefly luciferase reporter, luminescence | Potency, µM (series often up to 46.1 µM), without a hit: top-dose activity change, negative = inhibition, actives largely listed as inhibitors | 74% of 1,400 active | AID 720524; note: % is set by controls: 0 for no effect and ±100 for the full control effect; nearly all actives have a fitted effect of over 65% in size
Starred values were filed as active, the others as inactive; i = inactive; u = inconclusive; x = not tested or not shown; [ ] = dose if it differs, or a comment. Calls come from the whole dose curve; as a rule, active = well fitted curve in the direction sought with a large enough effect; inconclusive = small, poorly fitted or top-dose-only effect, or another doubt; inactive = no such curve, though single readings can be large; an effect the other way counts as inactive or inconclusive. Potency is the fitted concentration of half-maximal effect.

SMILES	Nrf2 block	Nrf2 activator	ATXN2 expr inh	S2 tox	A549 tox-1	FLuc enzyme inh	A549 tox-2	ARE-Fluc inh
Cc1cc2c(s1)c1cnn(Cc3ccc(Cl)cc3)c(=O)c1n2C	3%	x	x	x	-6%	x	x	x
CC(C)(C)c1ccc(-n2ncc3c2CCCC3NC(=O)C2(C(N)=O)CC2)cc1 (stereo unspecified)	1.3µM*	0%	-22%	i	-7%	-17%	-7%	x
COc1cccc(OCc2cc(C(=O)N(Cc3nccn3C)C(C)C)no2)c1	-34%	-1%	5%	i	0%	x	x	x
CCc1ccc(C(=O)NC(Cc2c[nH]c3ccccc23)C(=O)OCC(=O)c2ccc(Br)cc2)cc1 (stereo unspecified)	x	3%	x	x	6%	x	x	x
CN1CCN(CCNC(=O)Nc2ccccc2C(F)(F)F)CC1	x	-1%	-6%	i	10%	x	x	x
Cc1cc2c(s1)c1cnn(Cc3ccc(Br)cc3)c(=O)c1n2C	11%	x	x	x	-4%	x	x	x
Cc1ccc(-c2nnc(Nc3ccccc3)c3ccccc23)cc1S(=O)(=O)NCC1CCCO1 (stereo unspecified)	u	0%	23%	i	-3%	x	x	x
CC(=O)Nc1ccc(SCC(CC(C)C)N2CCN(C)CCC2=O)cc1 (stereo unspecified)	-14%	x	x	x	0%	x	x	x
COc1ccc(Cl)cc1Nc1nc(-c2sc(NC(=O)C(C)(C)C)nc2C)cs1	4.1µM*	0%	-22%	u	-2%	-20%	-9%	1.8µM*
Cc1[nH]c2ccccc2c1N=Nc1ccccc1F	u	u	6%	u	-10%	x	x	x
CC(=O)c1c(C)[nH]c(C(=O)OCC(=O)NCCCc2ccccc2)c1C	u	3%	-18%	i	-1%	x	x	x
COc1ccc(CNC(=O)c2cccc(S(=O)(=O)N3CCCCC3)c2)cc1OC	5.2µM*	0%	u	i	-19%	3%	0%	5.8µM*
O=C(CCCN1C(=O)/C(=C/c2ccccc2Cl)SC1=S)NNC(=O)c1ccc(Cl)cc1Cl	6.5µM*	-2%	2.5µM*	i	0%	-12%	-19%	7.3µM*
CC1Cc2ccccc2N1c1ncnc(N)c1[N+](=O)[O-] (stereo unspecified)	4.6µM*	-2%	x	u	-14%	2%	-25%	8.2µM*
COc1ccc(C(=O)N(Cc2cc(OC)c(OC)c(OC)c2)c2ccccn2)cc1	u	1%	2%	i	-2%	x	x	x
O=[N+]([O-])c1cccc(-c2cc(C(F)(F)F)n3nc(-c4ccccc4)cc3n2)c1	1%	0%	x	i	-1%	x	x	x
CS(=O)(=O)Oc1ccc2c(NC(N)=O)c(C(=O)c3ccc(Cl)cc3Cl)oc2c1	x	x	119%	x	x	x	x	x
O=[N+]([O-])c1ccc(S(=O)(=O)CC2CSc3nc4ccccc4n32)cc1 (stereo unspecified)	5.2µM*	1%	u	i	-17%	-2%	u	2.1µM*
Cc1cc(C(C)(C)C)cc(C)c1C[n+]1ccc2ccccc2c1	3.7µM*	-1%	-38%	i	-18%	3%	-5%	2.3µM*
CSc1ccc(C(=O)C2CCCN(C(=O)c3ccsc3)C2)cc1 (stereo unspecified)	-11%	5%	x	u	2%	x	x	x
CC1CCCN(S(=O)(=O)c2cc(C(=O)NCCc3ccc(S(N)(=O)=O)cc3)ccc2Cl)C1 (stereo unspecified)	4.1µM*	0%	-26%	u	u	1%	-26%	12µM*
CC1(C(=O)NNC(=O)c2cccc([N+](=O)[O-])c2)CC1Br (stereo unspecified)	x	6%	x	i	x	x	x	x
COc1ccc(C)cc1NC(=O)CSc1ccc(-c2ccccn2)nn1	3.7µM*	6%	14µM*	u	2%	u	-12%	18µM*
COc1cc(OC)c(/C=C/c2cc3c4ccccc4ccc3[n+](C)c2)c(OC)c1	x	x	x	x	x	6.7µM*	-15%	4.6µM*
CCN(CC)c1nc2ccccc2nc1C(=O)Nc1ccc(C(C)=O)cc1	x	-1%	-17%	u	-2%	x	x	x
SMILES	Nrf2 block	Nrf2 activator	ATXN2 expr inh	S2 tox	A549 tox-1	FLuc enzyme inh	A549 tox-2	ARE-Fluc inh
Cc1ccc(OCC(=O)N2CCC(Cc3ccccc3)CC2)c([N+](=O)[O-])n1	-11%	0%	x	i	1%	x	x	x
CC1=C(C(=O)N(C)C)CC(CC(=O)NCC2CCCCC2)C(=O)N1Cc1ccc(C(C)(C)C)cc1 (stereo unspecified)	x	3%	u	u	x	x	x	x
Cc1ccc(-c2nc3ccccc3[nH]2)cc1NC(=O)c1ccc2c(c1)OCO2	-6%	0%	2%	i	-12%	x	x	x
O=[N+]([O-])c1cccc2nc3ccccc3c(NCCCn3ccnc3[N+](=O)[O-])c12	0.15µM*	13%	0.27µM*	u	u	u	u	x
Cc1ccc(C(=O)Oc2coc(CSc3nnc(NC(=O)c4cccs4)s3)cc2=O)cc1	6.5µM*	-1%	-3%	i	-1%	u	1%	4.6µM*
COc1ccc(OC)c(Nc2nc(-c3sc(NC(=O)C(C)(C)C)nc3C)cs2)c1	8.2µM*	6%	u	i	0%	-25%	-19%	u
O=C1N=C(N2CCC(Cc3ccccc3)CC2)S/C1=C/c1cn[nH]c1-c1ccccc1	u	0%	-21%	i	-15%	-1%	-6%	u
O=C(Nc1nc(-c2ccc3ccccc3c2)cs1)C1CCN(S(=O)(=O)c2cccs2)CC1	5.2µM*	0%	-22%	i	-10%	1%	-1%	u
O=[S+]([O-])(c1ccc2c(c1)OCCO2)N1CCN([S+](=O)([O-])c2c(F)cc(F)cc2Br)CC1	13%	x	x	x	-3%	x	x	x
CC1CCN(c2c(NCc3ccc(C(=O)N4c5ccccc5CC4C)cc3)c(=O)c2=O)CC1 (stereo unspecified)	9.2µM*	3%	u	u	-19%	-24%	-21%	2.1µM*
O=C1CCC2S/C(=C/Nc3ccc(C(F)(F)F)cc3)C(=O)N12 (stereo unspecified)	1µM*	-4%	2.8µM*	i	0%	11µM*	2%	4.1µM*
COc1cc(OC)c(OC)cc1CN1CCCC(n2cc(C(=O)N3CCCCC3)nn2)C1 (stereo unspecified)	x	x	x	i	x	x	x	x
Cc1ccc(C(=O)n2nc(-c3cccnc3)nc2N)cc1	1.3µM*	-3%	-14%	i	-18%	-1%	6%	4.6µM*
Clc1ccc(N2CCN(Cc3nnc(-c4ccc5c(c4)OCO5)o3)CC2)cc1	12%	-1%	7%	i	-5%	x	x	x
